Assay outcomes deposited in PubChem by several laboratories.
Efa HMGR inh = inhibitors of E. faecalis class II HMGR, primary screen, biochemical, Enterococcus faecalis; HMG-CoA reductase (Enterococcus faecalis, mvaE); purified E. faecalis HMGR, NADPH absorbance 340 nm kinetic; inhibition, % at 10 µM; actives 0.41% (n = 190,000); AID 1066, 2008;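 active = inhibition above a set limit, the median over all tested compounds plus 3 SD, cut at about 9.5% in these data; inconclusive = no clear call, values can overlap the other calls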;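 also: enzyme runs in reverse so mevalonate oxidation gives rising NADPH absorbance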
dFosB act = activators of delta FosB homodimer, primary screen, biochemical, fluorescence polarization, TAMRA-CDK5 oligo, single point | Protein FosB (Mus musculus), P13346 | purified delta FosB; percent of positive-control signal above neutral wells | activation, % at 25 µM | actives 0.99% (n = 340,000) | AID 493131, 2011;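 active = mean activation above about 17%, with every replicate also reaching it, limit read from the data, passing the limit was not always enough; inconclusive = only one of the two conditions met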
Target sequence (P13346 whole entry, looked up): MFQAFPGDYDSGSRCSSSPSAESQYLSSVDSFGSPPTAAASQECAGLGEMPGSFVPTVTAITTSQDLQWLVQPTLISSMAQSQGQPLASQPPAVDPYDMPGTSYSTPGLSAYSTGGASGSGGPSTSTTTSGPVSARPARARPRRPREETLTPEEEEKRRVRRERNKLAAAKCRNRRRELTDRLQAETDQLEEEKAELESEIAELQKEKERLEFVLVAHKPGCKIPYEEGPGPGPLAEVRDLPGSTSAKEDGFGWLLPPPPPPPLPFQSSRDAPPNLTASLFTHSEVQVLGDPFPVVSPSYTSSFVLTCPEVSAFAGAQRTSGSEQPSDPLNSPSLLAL
NCF1 inh = p47phox/p22phox peptide binding inhibitors, primary screen, biochemical, uHTS, NADPH oxidase regulatory subunit; inhibition, % at 24.7 µM; AID 1274, 2008; actives 0.53% (n = 220,000); Neutrophil cytosol factor 1 (Homo sapiens), P14598; fluorescence polarization, 2 h;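 active = inhibition above about 30%, limit read from the data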
Target sequence (P14598 whole entry, looked up): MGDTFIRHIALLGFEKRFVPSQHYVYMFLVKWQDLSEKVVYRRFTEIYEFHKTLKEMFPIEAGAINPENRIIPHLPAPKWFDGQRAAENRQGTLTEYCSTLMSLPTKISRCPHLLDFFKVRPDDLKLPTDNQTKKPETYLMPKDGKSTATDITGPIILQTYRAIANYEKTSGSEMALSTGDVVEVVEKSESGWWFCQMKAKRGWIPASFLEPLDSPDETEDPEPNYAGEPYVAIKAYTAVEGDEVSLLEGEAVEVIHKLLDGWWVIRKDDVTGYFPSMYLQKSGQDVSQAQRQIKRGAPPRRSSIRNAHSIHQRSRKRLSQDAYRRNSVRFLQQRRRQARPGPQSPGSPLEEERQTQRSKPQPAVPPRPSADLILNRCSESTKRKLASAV
14-3-3 Bad inh = inhibitors of 14-3-3 zeta/Bad binding, primary screen, biochemical, TR-FRET, bovine 14-3-3 zeta | TR-FRET 14-3-3zeta/Dy647-pBad peptide displacement, 1 h | inhibition, % at 21.7 µM | actives 0.71% (n = 220,000);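 active = inhibition above about 70%, limit read from the data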
Of the large screens only hits and unclear results are named; the others gave an inactive call; ! = not active in a repeat; [ ] = another dose, or the depositor's remark. An excerpt weighted towards active compounds, which were near 1.9% of everything screened.

COc1ccc(-c2nc3ccccc3c(=O)o2)cc1OC	none
Cc1cccc(NC(=O)CCS(=O)(=O)c2ccc3c(c2)oc(=O)n3C)c1	none (no result: Efa HMGR inh, NCF1 inh, 14-3-3 Bad inh)
CC(C)OCCCNC(=O)C(Cc1ccccc1)NS(=O)(=O)c1ccc2c(c1)CCC(=O)N2 (stereo not drawn)	none (no result: Efa HMGR inh, NCF1 inh, 14-3-3 Bad inh)
Nc1nc(-c2ccc(-n3nncc3-c3ccco3)cc2)cs1	none (no result: Efa HMGR inh, dFosB act)
CN(C)CCNC(=O)/C(=C/c1ccc(-c2ccc(Cl)cc2Cl)o1)NC(=O)c1ccccc1	dFosB act 35, NCF1 inh 32
CCC(=O)NCC(c1cccs1)N1CCOCC1 (stereo not drawn)	14-3-3 Bad inh 85
NC1=C(Br)C(=O)c2ccccc2C1=O	none (no result: Efa HMGR inh)
CN(C)CCCNS(=O)(=O)c1ccc(N2CCC(c3ccc(Cl)cc3)=N2)cc1	NCF1 inh 41 (no result: dFosB act)
CCN(CC)CCNC(=S)Nc1ccc2nc(N3CCOCC3)cc(C)c2c1	none (no result: Efa HMGR inh, NCF1 inh, 14-3-3 Bad inh)
COC(=O)C1CCN(CC(=O)Nc2ccccc2Sc2ccccc2)CC1	none
COc1ccc(OC)c(-c2csc(NC(=O)CSc3nnnn3C)n2)c1	dFosB act 33 (no result: Efa HMGR inh, NCF1 inh, 14-3-3 Bad inh)
Cc1cccn2cc(-c3ccc(S(=O)(=O)N4CCCCC4)cc3)nc12	Efa HMGR inh 10.1
c1ccc(-c2nc(NCc3ccco3)c3oc4ccccc4c3n2)cc1	14-3-3 Bad inh 73
O=C(NCCCN1CCOCC1)c1c(O)c2ccccc2[nH]c1=O	none
CCNC(=O)c1c(C)[nH]c(C(=O)OCC)c1C	none
CN(Cc1nc(-c2cnccn2)no1)C1CC(C)(C)NC(C)(C)C1	Efa HMGR inh 18
O=C(CCn1c(=O)oc2ccccc21)Nc1ccccc1	none
O=C(Nc1cccc(Oc2ccc(C(=O)O)c(C(=O)O)c2)c1)c1ccc(-c2ccccc2)cc1	none (no result: Efa HMGR inh)
CC(=O)c1cc2c(cc1N/C(=N/S(=O)(=O)c1ccccc1)c1ccc(Cl)cc1)OCO2	Efa HMGR inh 13, dFosB act inconclusive
COC(=O)N/N=C/c1c(C)nn(-c2cccc(Cl)c2)c1Cl	none
Cc1cc(C)cc(Nc2nc3c(S(=O)(=O)c4ccccc4)nnn3c3ccccc23)c1	NCF1 inh 34
Cc1ccc(NCc2cccnc2)cc1	14-3-3 Bad inh 71
CCCCN(CC)CCCNC(=S)Nc1ccc2nc(N3CCN(C)CC3)cc(C)c2c1	none
CCOc1cccc(C(=O)Nc2ccc(N3CCCC3)cc2)c1	none (no result: Efa HMGR inh, NCF1 inh, 14-3-3 Bad inh)
CC(C)[C@H](NC(=O)C1(c2ccccc2)CCN(C(=O)OC(C)(C)C)CC1)C(=O)O	NCF1 inh 58
Oc1ccc2ccccc2c1N=Nc1ccc(F)cc1	dFosB act 104 (no result: Efa HMGR inh)
COc1cc(C(=O)N2CCCC(c3nc(-c4cccs4)no3)C2)cc(OC)c1OC (stereo not drawn)	none
C/C(=N\NC(=O)c1cc(Br)ccc1O)c1ccccn1	none (no result: Efa HMGR inh, NCF1 inh, 14-3-3 Bad inh)
COC(=O)c1nnn(-c2nonc2N)c1CSc1nnc(C)s1	none
CN(C)CCCNC(=O)/C(=C\c1ccc(-c2cccc([N+](=O)[O-])c2)o1)NC(=O)c1ccccc1	none
O=C1C(Br)=Cc2cccc3cccc1c23	NCF1 inh 31 (no result: Efa HMGR inh)
COc1cccc(-c2csc(N3CCN(C(=O)Nc4ccc(Cl)cc4)CC3)n2)c1	Efa HMGR inh 9.9
COc1ccc(CCn2c(=N)c(C(=O)NCCN3CCOCC3)cc3c(=O)n4ccccc4nc32)cc1OC	none (no result: Efa HMGR inh, NCF1 inh, 14-3-3 Bad inh)
CCc1ccc(NC(=O)CSc2nc(=O)n(CCCN3CCOCC3)c3c2CCC3)cc1	none (no result: Efa HMGR inh, NCF1 inh, 14-3-3 Bad inh)
COc1ccc(C(C)=O)cc1COC(=O)c1ccc(OCc2c(C)noc2C)cc1	14-3-3 Bad inh 73
COc1cc(/C=C2/SC(=O)NC2=O)ccc1OCc1ccccc1	none (no result: Efa HMGR inh, NCF1 inh, 14-3-3 Bad inh)
COc1ccc(C(C(=O)NCc2ccccc2)N(C(=O)c2snc(C(N)=O)c2N)c2ccccc2OC)cc1 (stereo not drawn)	none (no result: Efa HMGR inh, NCF1 inh, 14-3-3 Bad inh)
O=C(CSc1ncc(-c2ccccc2)[nH]1)Nc1ccccc1	NCF1 inh 33
O=C(NCC1CCCN(C(=O)c2cscn2)C1)c1ccc(-c2ccccc2)cc1 (stereo not drawn)	none
CCOC(=O)c1cccc(N2C(=O)c3ccccc3S2(=O)=O)c1	NCF1 inh 81
COc1cc(C(=O)Nc2nccs2)ccc1OCc1c(C)noc1C	none
O=C(COc1ccccc1)NC(=S)Nc1cccc(NC(=O)c2ccccc2Cl)c1	none
Cc1ccc(S(=O)(=O)c2c(N)n(Cc3ccco3)c3nc4ccccc4nc23)cc1	none
COc1cccc(CN2CCN(C3CCN(c4ccccc4C)CC3)CC2CCO)c1 (stereo not drawn)	Efa HMGR inh 11
Cn1nc(C(=O)N2CCN(S(=O)(=O)c3ccc(Cl)cc3)CC2)c2ccccc2c1=O	none (no result: Efa HMGR inh, NCF1 inh, 14-3-3 Bad inh)
COc1cc(NC(=O)c2ccccc2)c(OC)cc1NC(=O)CN1CCN(c2ccccn2)CC1	none
CC(=O)Nc1nc(C)c(-c2csc(Nc3cccc([N+](=O)[O-])c3)n2)s1	14-3-3 Bad inh 87[fluorescence artefact?]
COCCN(C(=O)COC(=O)c1ccc2c(c1)OCCO2)c1c(N)n(Cc2ccccc2)c(=O)[nH]c1=O	none (no result: Efa HMGR inh, NCF1 inh, 14-3-3 Bad inh)
COc1cc(CNc2ccc(O)cc2)cc(Br)c1OCc1ccccc1F	none
COC(=O)CN(C#N)c1nc(NC(C)C)nc(OC)n1	none
Cc1cccc(N2CC(O)(c3cccs3)[N+]3=C2CCCCC3)c1 (stereo not drawn)	14-3-3 Bad inh 83
CN(C)S(=O)(=O)c1cccc(N=c2scc(-c3ccc4c(c3)NC(=O)CO4)n2CC2CCCO2)c1 (stereo not drawn)	14-3-3 Bad inh 70
Cc1ccc(NC(=O)N2CCCC2C(=O)Nc2ccc(-n3cnnn3)c(C)c2)cc1 (stereo not drawn)	Efa HMGR inh 9.7
Cc1cc(NC(=O)c2ccc(Cl)cc2)no1	NCF1 inh 48
CCOc1ccc(N(CC)C(=O)CCNC(=O)Cn2ccc3ccccc3c2=O)cc1	none
CCn1cc(S(=O)(=O)Nc2cccnc2)cn1	none (no result: Efa HMGR inh, NCF1 inh, 14-3-3 Bad inh)
Cc1[nH]ccc2c1[nH]c1cc(=O)ccc12	NCF1 inh 46 (no result: Efa HMGR inh)
Cc1ccc(NC2c3ncccc3C(=O)N2c2ccccc2C)cc1C (stereo not drawn)	14-3-3 Bad inh 94
COC(=O)C1CSC(C(=O)OC)N1C(=O)Nc1c(C)cccc1C (stereo not drawn)	none
O=C1S/C(=C/c2ccc(N3CCOCC3)o2)C(=O)N1Cc1ccc(F)cc1	none
CN(CCc1ccccc1)C(=O)c1cccc(NC(=O)Cc2cccc(NC(=O)C3CCN(C(=O)C4CC4)CC3)c2)c1	none (no result: Efa HMGR inh, NCF1 inh, 14-3-3 Bad inh)
CC(C)(C)OC(=O)N(Cc1ccccc1)Cc1cccc(OCc2cccc(NC(=O)C3CC3)c2)c1	none (no result: Efa HMGR inh, NCF1 inh, 14-3-3 Bad inh)
O=C(OCC(=O)c1ccc(S(=O)(=O)N2CCCC2)cc1)C1=COCCO1	NCF1 inh active
C#CCOCCOCCOCCNc1nc(N2CCN(C(=O)[C@H](C)n3cc(CCCN=C(N)N)nn3)CC2)nc(N2CCN(C(=O)[C@H](Cc3ccc(O)cc3)n3cc(CCO)nn3)CC2)n1	14-3-3 Bad inh 78 (no result: dFosB act)
Oc1oc(-c2ccccc2)nc1C=Nc1ccccc1	NCF1 inh 44
O=C1CC(Cc2ccccc2)C(=O)N1CCCn1ccnc1 (stereo not drawn)	14-3-3 Bad inh 75 (no result: dFosB act)
COc1ccc(OCCn2c(C)c(/C=N/n3cnnc3)c3ccccc32)cc1	none
C=CCNC(=S)N1CCN(CCN=CC2=C(O)CC(c3ccco3)CC2=O)CC1 (stereo not drawn)	NCF1 inh 35.5
Clc1ccc2c(NNc3ccccc3Cl)ccnc2c1	none
O=C(CCN1C(=O)/C(=C/c2cccs2)SC1=S)Nc1ccccc1O	dFosB act 21 (no result: Efa HMGR inh, NCF1 inh, 14-3-3 Bad inh)
COCCNC(=O)CCc1nnc(C2(c3ccc(Cl)cc3)CCC2)o1	Efa HMGR inh 13
Cn1nc(C(=O)NCCOc2ccccc2)c2ccccc2c1=O	14-3-3 Bad inh 75
Cc1ccc(Nc2nc(-c3sc(NC(=O)c4cccc(Cl)c4)nc3C)cs2)cc1	none (no result: dFosB act)
CCCN(CCC)Cc1c(C(=O)N/N=C/c2ccsc2)nnn1-c1nonc1N	none (no result: Efa HMGR inh, NCF1 inh, 14-3-3 Bad inh)
